# Changes are numbered by the printed parent chain.
# Assays:
# Test in all cases: PBM; 200 nM protein, PBS
# Conditions in all cases: dsDNA, one strand shown
# HESX1 [1] = target: HESX1 (Homo sapiens, UniProt Q9UBX0 95-180, R165K)
# HESX1 [2] = target: HESX1 (Homo sapiens, UniProt Q9UBX0 95-180)
# HESX1 [3] = target: HESX1 (Homo sapiens, UniProt Q9UBX0 95-180, R109Q)
# HESX1 [4] = target: HESX1 (Homo sapiens, UniProt Q9UBX0 95-180, P111T)
# HESX1 [5] = target: HESX1 (Homo sapiens, UniProt Q9UBX0 95-180, F115L)
# Sequence of HESX1 (Homo sapiens, UniProt Q9UBX0 95-180, F115L) (Q9UBX0 95-180 F115L): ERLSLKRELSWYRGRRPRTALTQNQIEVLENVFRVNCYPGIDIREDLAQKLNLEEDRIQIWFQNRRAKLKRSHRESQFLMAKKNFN
# HOXB4 [6] = target: HOXB4 (Homo sapiens, UniProt P17483 148-234)
# Sequence of HOXB4 (Homo sapiens, UniProt P17483 148-234) (P17483 148-234): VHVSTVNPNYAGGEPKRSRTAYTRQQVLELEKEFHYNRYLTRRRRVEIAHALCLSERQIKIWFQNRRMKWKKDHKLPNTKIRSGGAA
# SHOX [7] = target: SHOX (Homo sapiens, UniProt O15266 103-189)
# Sequence of SHOX (Homo sapiens, UniProt O15266 103-189) (O15266 103-189): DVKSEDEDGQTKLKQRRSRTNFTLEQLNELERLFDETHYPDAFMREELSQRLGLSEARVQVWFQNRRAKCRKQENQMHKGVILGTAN
# HOXB9 [8] = target: HOXB9 (Homo sapiens, UniProt P17482 171-250, T197M)
# Sequence of HOXB9 (Homo sapiens, UniProt P17482 171-250, T197M) (P17482 171-250 T197M): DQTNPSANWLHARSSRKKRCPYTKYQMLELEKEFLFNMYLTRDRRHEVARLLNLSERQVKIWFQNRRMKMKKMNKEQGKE
# HOXB9 [9] = target: HOXB9 (Homo sapiens, UniProt P17482 171-250)
# Sequence of HOXB9 (Homo sapiens, UniProt P17482 171-250) (P17482 171-250): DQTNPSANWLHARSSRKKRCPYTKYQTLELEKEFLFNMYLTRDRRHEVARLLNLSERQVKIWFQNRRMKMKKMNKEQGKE
# HOXB4 [10] = target: HOXB4 (Homo sapiens, UniProt P17483 148-234, V174I)
# Sequence of HOXB4 (Homo sapiens, UniProt P17483 148-234, V174I) (P17483 148-234 V174I): as the sequence (P17483 148-234) above, with V27I counted along it
# ALX1 [11] = target: ALX1 (Homo sapiens, UniProt Q15699 118-204, L144V)
# Sequence of ALX1 (Homo sapiens, UniProt Q15699 118-204, L144V) (Q15699 118-204 L144V): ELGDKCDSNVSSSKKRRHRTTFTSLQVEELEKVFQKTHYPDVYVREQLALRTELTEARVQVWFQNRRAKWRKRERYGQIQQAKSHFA
# SHOX [12] = target: SHOX (Homo sapiens, UniProt O15266 103-189, R173C)
# Sequence of SHOX (Homo sapiens, UniProt O15266 103-189, R173C) (O15266 103-189 R173C): as the sequence (O15266 103-189) above, with R71C counted along it
# ALX1 [13] = target: ALX1 (Homo sapiens, UniProt Q15699 118-204, L144R)
# Sequence of ALX1 (Homo sapiens, UniProt Q15699 118-204, L144R) (Q15699 118-204 L144R): as the sequence (Q15699 118-204 L144V) above, with V27R counted along it
# HOXB9 [14] = target: HOXB9 (Homo sapiens, UniProt P17482 171-250, R186Q)
# Sequence of HOXB9 (Homo sapiens, UniProt P17482 171-250, R186Q) (P17482 171-250 R186Q): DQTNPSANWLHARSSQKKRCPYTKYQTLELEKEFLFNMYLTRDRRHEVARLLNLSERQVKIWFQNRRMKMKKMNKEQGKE
# ALX1 [15] = target: ALX1 (Homo sapiens, UniProt Q15699 118-204)
# Sequence of ALX1 (Homo sapiens, UniProt Q15699 118-204) (Q15699 118-204): as the sequence (Q15699 118-204 L144V) above, with V27L counted along it
# VENTX [16] = target: T1, VENTX (Homo sapiens, UniProt O95231 78-163, R121Q)
# T1 sequence: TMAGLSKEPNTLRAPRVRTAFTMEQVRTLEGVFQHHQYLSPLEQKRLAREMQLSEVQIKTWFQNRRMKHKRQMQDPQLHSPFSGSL
# HOXA4 [17] = target: HOXA4 (Homo sapiens, UniProt Q00056 201-287, W262R)
# Sequence of HOXA4 (Homo sapiens, UniProt Q00056 201-287, W262R) (Q00056 201-287 W262R): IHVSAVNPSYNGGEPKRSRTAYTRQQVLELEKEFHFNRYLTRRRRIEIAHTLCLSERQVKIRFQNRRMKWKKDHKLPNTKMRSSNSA
# HOXC9 [18] = target: HOXC9 (Homo sapiens, UniProt P31274 178-260, K195R)
# Sequence of HOXC9 (Homo sapiens, UniProt P31274 178-260, K195R) (P31274 178-260 K195R): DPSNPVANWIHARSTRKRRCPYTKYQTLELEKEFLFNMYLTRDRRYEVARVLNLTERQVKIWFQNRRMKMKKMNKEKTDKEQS
# VENTX [19] = target: T2, VENTX (Homo sapiens, UniProt O95231 78-163)
# T2 sequence: T1 sequence with Q44R
# HOXA7 [20] = target: HOXA7 (Homo sapiens, UniProt P31268 116-202)
# Sequence of HOXA7 (Homo sapiens, UniProt P31268 116-202) (P31268 116-202): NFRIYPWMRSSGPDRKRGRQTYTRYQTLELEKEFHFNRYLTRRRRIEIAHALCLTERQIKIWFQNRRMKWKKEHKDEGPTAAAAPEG
# HOXC10 [21] = target: HOXC10 (Homo sapiens, UniProt Q9NYD6 254-340)
# Sequence of HOXC10 (Homo sapiens, UniProt Q9NYD6 254-340) (Q9NYD6 254-340): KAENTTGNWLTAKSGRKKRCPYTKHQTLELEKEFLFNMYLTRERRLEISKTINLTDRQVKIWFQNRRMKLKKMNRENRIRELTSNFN
# PAX4 [22] = target: T3, PAX4 (Homo sapiens, UniProt O43316 9-242, R200K)
# T3 sequence: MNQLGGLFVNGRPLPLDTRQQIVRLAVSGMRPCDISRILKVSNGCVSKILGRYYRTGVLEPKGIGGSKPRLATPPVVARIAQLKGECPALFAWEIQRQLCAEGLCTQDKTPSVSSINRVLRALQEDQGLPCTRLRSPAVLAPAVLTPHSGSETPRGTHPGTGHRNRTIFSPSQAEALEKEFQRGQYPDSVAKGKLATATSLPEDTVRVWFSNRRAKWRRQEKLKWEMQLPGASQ
# VENTX [23] = target: T4, VENTX (Homo sapiens, UniProt O95231 78-163, Y115F)
# T4 sequence: T1 sequence with Y38F, Q44R
# PAX4 [24] = target: T5, PAX4 (Homo sapiens, UniProt O43316 9-242)
# T5 sequence: T3 sequence with K192R
# HOXB6 [25] = target: HOXB6 (Homo sapiens, UniProt P17509 132-218, K202E)
# Sequence of HOXB6 (Homo sapiens, UniProt P17509 132-218, K202E) (P17509 132-218 K202E): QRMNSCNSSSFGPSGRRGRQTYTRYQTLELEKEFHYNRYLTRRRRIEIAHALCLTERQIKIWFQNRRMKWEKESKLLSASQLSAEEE
# HOXA2 [26] = target: HOXA2 (Homo sapiens, UniProt O43364 129-215, R185T)
# Sequence of HOXA2 (Homo sapiens, UniProt O43364 129-215, R185T) (O43364 129-215 R185T): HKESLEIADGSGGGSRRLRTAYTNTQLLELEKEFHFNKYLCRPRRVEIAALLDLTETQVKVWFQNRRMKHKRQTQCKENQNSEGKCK
# HOXA4 [27] = target: HOXA4 (Homo sapiens, UniProt Q00056 201-287, R217L)
# Sequence of HOXA4 (Homo sapiens, UniProt Q00056 201-287, R217L) (Q00056 201-287 R217L): as the sequence (Q00056 201-287 W262R) above, with R17L, R62W counted along it
# HOXC9 [28] = target: HOXC9 (Homo sapiens, UniProt P31274 178-260)
# Sequence of HOXC9 (Homo sapiens, UniProt P31274 178-260) (P31274 178-260): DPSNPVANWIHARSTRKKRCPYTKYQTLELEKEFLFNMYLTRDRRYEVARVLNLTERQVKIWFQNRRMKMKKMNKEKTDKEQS
# PAX4 [29] = target: T6, PAX4 (Homo sapiens, UniProt O43316 9-242, R200Q)
# T6 sequence: T3 sequence with K192Q
# HOXC9 [30] = target: HOXC9 (Homo sapiens, UniProt P31274 178-260, R193K)
# Sequence of HOXC9 (Homo sapiens, UniProt P31274 178-260, R193K) (P31274 178-260 R193K): as the sequence (P31274 178-260) above, with R16K counted along it
# HOXA2 [31] = target: HOXA2 (Homo sapiens, UniProt O43364 129-215, R185K)
# Sequence of HOXA2 (Homo sapiens, UniProt O43364 129-215, R185K) (O43364 129-215 R185K): as the sequence (O43364 129-215 R185T) above, with T57K counted along it
# PAX4 [32] = target: T7, PAX4 (Homo sapiens, UniProt O43316 9-242, F177V)
# T7 sequence: T3 sequence with F169V, K192R
# HOXA4 [33] = target: HOXA4 (Homo sapiens, UniProt Q00056 201-287)
# Sequence of HOXA4 (Homo sapiens, UniProt Q00056 201-287) (Q00056 201-287): as the sequence (Q00056 201-287 W262R) above, with R62W counted along it
# HOXC10 [34] = target: HOXC10 (Homo sapiens, UniProt Q9NYD6 254-340, K271E)
# Sequence of HOXC10 (Homo sapiens, UniProt Q9NYD6 254-340, K271E) (Q9NYD6 254-340 K271E): as the sequence (Q9NYD6 254-340) above, with K18E counted along it
# PAX4 [35] = target: T8, PAX4 (Homo sapiens, UniProt O43316 9-242, F177Y)
# T8 sequence: T3 sequence with F169Y, K192R
# VAX1 [36] = target: VAX1 (Homo sapiens, UniProt Q5SQQ9 86-172)
# Sequence of VAX1 (Homo sapiens, UniProt Q5SQQ9 86-172) (Q5SQQ9 86-172): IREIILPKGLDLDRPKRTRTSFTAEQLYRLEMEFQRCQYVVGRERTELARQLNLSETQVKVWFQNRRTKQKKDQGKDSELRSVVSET
# HOXD13 = HOXD13 (Homo sapiens, UniProt P35453 263-343, T313A)
# Sequence of HOXD13 (P35453 263-343 T313A): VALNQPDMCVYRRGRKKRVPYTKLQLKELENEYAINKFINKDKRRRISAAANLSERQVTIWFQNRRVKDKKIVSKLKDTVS
# HOXC9 [37] = target: HOXC9 (Homo sapiens, UniProt P31274 178-260, R222W)
# Sequence of HOXC9 (Homo sapiens, UniProt P31274 178-260, R222W) (P31274 178-260 R222W): as the sequence (P31274 178-260) above, with R45W counted along it
# VAX1 [38] = target: VAX1 (Homo sapiens, UniProt Q5SQQ9 86-172, T142I)
# Sequence of VAX1 (Homo sapiens, UniProt Q5SQQ9 86-172, T142I) (Q5SQQ9 86-172 T142I): as the sequence (Q5SQQ9 86-172) above, with T57I counted along it
# PAX4 [39] = target: T9, PAX4 (Homo sapiens, UniProt O43316 9-242, R227W)
# T9 sequence: T3 sequence with K192R, R219W
# HOXA2 [40] = target: HOXA2 (Homo sapiens, UniProt O43364 129-215, Y150S)
# Sequence of HOXA2 (Homo sapiens, UniProt O43364 129-215, Y150S) (O43364 129-215 Y150S): as the sequence (O43364 129-215 R185T) above, with Y22S, T57R counted along it
# HOXA7 [41] = target: HOXA7 (Homo sapiens, UniProt P31268 116-202, W177C)
# Sequence of HOXA7 (Homo sapiens, UniProt P31268 116-202, W177C) (P31268 116-202 W177C): as the sequence (P31268 116-202) above, with W62C counted along it
# HOXA4 [42] = target: HOXA4 (Homo sapiens, UniProt Q00056 201-287, W262F)
# Sequence of HOXA4 (Homo sapiens, UniProt Q00056 201-287, W262F) (Q00056 201-287 W262F): as the sequence (Q00056 201-287 W262R) above, with R62F counted along it
# HOXA2 [43] = target: HOXA2 (Homo sapiens, UniProt O43364 129-215)
# Sequence of HOXA2 (Homo sapiens, UniProt O43364 129-215) (O43364 129-215): as the sequence (O43364 129-215 R185T) above, with T57R counted along it
# VAX1 [44] = target: VAX1 (Homo sapiens, UniProt Q5SQQ9 86-172, K157R)
# Sequence of VAX1 (Homo sapiens, UniProt Q5SQQ9 86-172, K157R) (Q5SQQ9 86-172 K157R): as the sequence (Q5SQQ9 86-172) above, with K72R counted along it
# HOXB6 [45] = target: HOXB6 (Homo sapiens, UniProt P17509 132-218)
# Sequence of HOXB6 (Homo sapiens, UniProt P17509 132-218) (P17509 132-218): as the sequence (P17509 132-218 K202E) above, with E71K counted along it
# Sequence of HESX1 (Homo sapiens, UniProt Q9UBX0 95-180, R165K) (Q9UBX0 95-180 R165K): as the sequence (Q9UBX0 95-180 F115L) above, with L21F, R71K counted along it
# Sequence of HESX1 (Homo sapiens, UniProt Q9UBX0 95-180) (Q9UBX0 95-180): as the sequence (Q9UBX0 95-180 F115L) above, with L21F counted along it
# Sequence of HESX1 (Homo sapiens, UniProt Q9UBX0 95-180, R109Q) (Q9UBX0 95-180 R109Q): as the sequence (Q9UBX0 95-180 F115L) above, with R15Q, L21F counted along it
# Sequence of HESX1 (Homo sapiens, UniProt Q9UBX0 95-180, P111T) (Q9UBX0 95-180 P111T): as the sequence (Q9UBX0 95-180 F115L) above, with P17T, L21F counted along it
sequence,measurement,setting,value
ACGCCTCG,binding signal,HESX1 [1],"6.4 upbm affinity estimate (log intensity, higher = more binding, comparable within an allelic series)"
same,binding signal,HESX1 [2],"6.35 upbm affinity estimate (log intensity, higher = more binding, comparable within an allelic series)"
same,binding signal,HESX1 [3],"6.36 upbm affinity estimate (log intensity, higher = more binding, comparable within an allelic series)"
same,binding signal,HESX1 [4],"6.4 upbm affinity estimate (log intensity, higher = more binding, comparable within an allelic series)"
same,binding signal,HESX1 [5],"6.44 upbm affinity estimate (log intensity, higher = more binding, comparable within an allelic series)"
GCCGAAAC,binding signal,HESX1 [1],"6.58 upbm affinity estimate (log intensity, higher = more binding, comparable within an allelic series)"
same,binding signal,HESX1 [2],"6.54 upbm affinity estimate (log intensity, higher = more binding, comparable within an allelic series)"
same,binding signal,HESX1 [3],"6.57 upbm affinity estimate (log intensity, higher = more binding, comparable within an allelic series)"
same,binding signal,HESX1 [4],"6.61 upbm affinity estimate (log intensity, higher = more binding, comparable within an allelic series)"
same,binding signal,HESX1 [5],"6.57 upbm affinity estimate (log intensity, higher = more binding, comparable within an allelic series)"
AGTTCAGC,binding signal,HESX1 [1],"6.57 upbm affinity estimate (log intensity, higher = more binding, comparable within an allelic series)"
same,binding signal,HESX1 [2],"6.45 upbm affinity estimate (log intensity, higher = more binding, comparable within an allelic series)"
same,binding signal,HESX1 [3],"6.48 upbm affinity estimate (log intensity, higher = more binding, comparable within an allelic series)"
same,binding signal,HESX1 [4],"6.48 upbm affinity estimate (log intensity, higher = more binding, comparable within an allelic series)"
same,binding signal,HESX1 [5],"6.59 upbm affinity estimate (log intensity, higher = more binding, comparable within an allelic series)"
CGGGAGAG,binding signal,HOXB4 [6],"7.57 upbm affinity estimate (log intensity, higher = more binding, comparable within an allelic series)"
same,binding signal,SHOX [7],"6.89 upbm affinity estimate (log intensity, higher = more binding, comparable within an allelic series)"
same,binding signal,HOXB9 [8],"8.56 upbm affinity estimate (log intensity, higher = more binding, comparable within an allelic series)"
same,binding signal,HOXB9 [9],"8.56 upbm affinity estimate (log intensity, higher = more binding, comparable within an allelic series)"
same,binding signal,HOXB4 [10],"7.66 upbm affinity estimate (log intensity, higher = more binding, comparable within an allelic series)"
same,binding signal,ALX1 [11],"6.33 upbm affinity estimate (log intensity, higher = more binding, comparable within an allelic series)"
same,binding signal,SHOX [12],"7.16 upbm affinity estimate (log intensity, higher = more binding, comparable within an allelic series)"
same,binding signal,ALX1 [13],"6.21 upbm affinity estimate (log intensity, higher = more binding, comparable within an allelic series)"
same,binding signal,HOXB9 [14],"8.56 upbm affinity estimate (log intensity, higher = more binding, comparable within an allelic series)"
same,binding signal,ALX1 [15],"6.23 upbm affinity estimate (log intensity, higher = more binding, comparable within an allelic series)"
GGCGCTAC,binding signal,HESX1 [1],"6.32 upbm affinity estimate (log intensity, higher = more binding, comparable within an allelic series)"
same,binding signal,HESX1 [2],"6.38 upbm affinity estimate (log intensity, higher = more binding, comparable within an allelic series)"
same,binding signal,HESX1 [3],"6.35 upbm affinity estimate (log intensity, higher = more binding, comparable within an allelic series)"
same,binding signal,HESX1 [4],"6.43 upbm affinity estimate (log intensity, higher = more binding, comparable within an allelic series)"
same,binding signal,HESX1 [5],"6.32 upbm affinity estimate (log intensity, higher = more binding, comparable within an allelic series)"
CATTAGAG,binding signal,HESX1 [1],"8.32 upbm affinity estimate (log intensity, higher = more binding, comparable within an allelic series)"
same,binding signal,HESX1 [2],"8.46 upbm affinity estimate (log intensity, higher = more binding, comparable within an allelic series)"
same,binding signal,HESX1 [5],"6.84 upbm affinity estimate (log intensity, higher = more binding, comparable within an allelic series)"
CAAATGGG,binding signal,HESX1 [1],"7.28 upbm affinity estimate (log intensity, higher = more binding, comparable within an allelic series)"
same,binding signal,HESX1 [2],"7.38 upbm affinity estimate (log intensity, higher = more binding, comparable within an allelic series)"
same,binding signal,HESX1 [3],"6.88 upbm affinity estimate (log intensity, higher = more binding, comparable within an allelic series)"
same,binding signal,HESX1 [5],"6.73 upbm affinity estimate (log intensity, higher = more binding, comparable within an allelic series)"
CATTAATG,binding signal,HOXB4 [6],"13.4 upbm affinity estimate (log intensity, higher = more binding, comparable within an allelic series)"
same,binding signal,VENTX [16],"11.8 upbm affinity estimate (log intensity, higher = more binding, comparable within an allelic series)"
same,binding signal,HOXB9 [8],"10.3 upbm affinity estimate (log intensity, higher = more binding, comparable within an allelic series)"
same,binding signal,HOXA4 [17],"10.7 upbm affinity estimate (log intensity, higher = more binding, comparable within an allelic series)"
same,binding signal,HOXC9 [18],"12.8 upbm affinity estimate (log intensity, higher = more binding, comparable within an allelic series)"
same,binding signal,VENTX [19],"12.5 upbm affinity estimate (log intensity, higher = more binding, comparable within an allelic series)"
same,binding signal,HOXA7 [20],"12 upbm affinity estimate (log intensity, higher = more binding, comparable within an allelic series)"
same,binding signal,HOXC10 [21],"12.3 upbm affinity estimate (log intensity, higher = more binding, comparable within an allelic series)"
same,binding signal,PAX4 [22],"11.8 upbm affinity estimate (log intensity, higher = more binding, comparable within an allelic series)"
same,binding signal,VENTX [23],"11.8 upbm affinity estimate (log intensity, higher = more binding, comparable within an allelic series)"
same,binding signal,PAX4 [24],"12.2 upbm affinity estimate (log intensity, higher = more binding, comparable within an allelic series)"
same,binding signal,HOXB6 [25],"10.3 upbm affinity estimate (log intensity, higher = more binding, comparable within an allelic series)"
same,binding signal,HOXA2 [26],"12.6 upbm affinity estimate (log intensity, higher = more binding, comparable within an allelic series)"
same,binding signal,HOXA4 [27],"12.3 upbm affinity estimate (log intensity, higher = more binding, comparable within an allelic series)"
same,binding signal,HOXB9 [9],"12.1 upbm affinity estimate (log intensity, higher = more binding, comparable within an allelic series)"
same,binding signal,HOXB4 [10],"14 upbm affinity estimate (log intensity, higher = more binding, comparable within an allelic series)"
same,binding signal,HOXC9 [28],"12.9 upbm affinity estimate (log intensity, higher = more binding, comparable within an allelic series)"
same,binding signal,PAX4 [29],"11.9 upbm affinity estimate (log intensity, higher = more binding, comparable within an allelic series)"
same,binding signal,HOXC9 [30],"12.8 upbm affinity estimate (log intensity, higher = more binding, comparable within an allelic series)"
same,binding signal,HOXA2 [31],"13.4 upbm affinity estimate (log intensity, higher = more binding, comparable within an allelic series)"
same,binding signal,PAX4 [32],"10.5 upbm affinity estimate (log intensity, higher = more binding, comparable within an allelic series)"
same,binding signal,HOXA4 [33],"14.2 upbm affinity estimate (log intensity, higher = more binding, comparable within an allelic series)"
same,binding signal,HOXC10 [34],"12.2 upbm affinity estimate (log intensity, higher = more binding, comparable within an allelic series)"
same,binding signal,PAX4 [35],"11 upbm affinity estimate (log intensity, higher = more binding, comparable within an allelic series)"
same,binding signal,VAX1 [36],"12.7 upbm affinity estimate (log intensity, higher = more binding, comparable within an allelic series)"
same,binding signal,HOXD13,"11.6 upbm affinity estimate (log intensity, higher = more binding, comparable within an allelic series)"
same,binding signal,HOXB9 [14],"11.9 upbm affinity estimate (log intensity, higher = more binding, comparable within an allelic series)"
same,binding signal,HOXC9 [37],"11 upbm affinity estimate (log intensity, higher = more binding, comparable within an allelic series)"
same,binding signal,VAX1 [38],"12.5 upbm affinity estimate (log intensity, higher = more binding, comparable within an allelic series)"
same,binding signal,PAX4 [39],"10.9 upbm affinity estimate (log intensity, higher = more binding, comparable within an allelic series)"
same,binding signal,HOXA2 [40],"11.1 upbm affinity estimate (log intensity, higher = more binding, comparable within an allelic series)"
same,binding signal,HOXA7 [41],"8.9 upbm affinity estimate (log intensity, higher = more binding, comparable within an allelic series)"
same,binding signal,HOXA4 [42],"11.7 upbm affinity estimate (log intensity, higher = more binding, comparable within an allelic series)"
same,binding signal,HOXA2 [43],"12.3 upbm affinity estimate (log intensity, higher = more binding, comparable within an allelic series)"
same,binding signal,VAX1 [44],"12.8 upbm affinity estimate (log intensity, higher = more binding, comparable within an allelic series)"
same,binding signal,HOXB6 [45],"12.4 upbm affinity estimate (log intensity, higher = more binding, comparable within an allelic series)"
